Screening data from PubChem BioAssay.
TRHR enhancer = qHTS for Small Molecule Agonists and Allosteric Enhancers of Human TRH Receptor: Primary Screen for Enhancers; Thyrotropin-releasing hormone receptor (Homo sapiens), P34981; enhancement, % at 2 µM; 360,000 tested, 0.66% active; TRHR cells, fluo-8 calcium fluorescence, EC20 TRH enhancement; in the data active means enhancement above about 30%; further: 0% is about no effect
Target sequence (P34981 whole entry, looked up): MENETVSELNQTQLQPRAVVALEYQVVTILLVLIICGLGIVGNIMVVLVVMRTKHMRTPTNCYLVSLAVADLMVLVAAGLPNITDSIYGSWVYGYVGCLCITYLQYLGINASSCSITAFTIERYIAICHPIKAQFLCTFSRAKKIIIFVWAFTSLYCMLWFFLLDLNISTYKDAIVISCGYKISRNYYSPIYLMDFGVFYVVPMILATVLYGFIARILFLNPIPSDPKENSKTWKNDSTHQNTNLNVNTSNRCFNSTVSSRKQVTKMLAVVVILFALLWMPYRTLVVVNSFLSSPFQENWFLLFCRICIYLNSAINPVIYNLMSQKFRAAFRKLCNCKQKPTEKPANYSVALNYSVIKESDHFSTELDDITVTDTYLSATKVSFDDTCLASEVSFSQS
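Enhancer read-out: after compound pinning and an initial kinetic agonist-mode read, an EC20 of TRH (10 nM final) was injected and fluo-8 calcium signal (Ex 480/Em 530) followed at 1 s/cycle for 100 cycles in TRHR-expressing cells.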
D1 potentiator = Potentiators of Human D1 Dopamine Receptor: qHTS; 360,000 tested, 0.036% active; potentiation, % at 10 µM; HEK293 TREx D1 cells, calcium flux, dopamine EC20 potentiation; in the data active means potentiation above about 30%; further: 0% is about no effect
Epigenetic derep = Quantitative High-Throughput Screen for Regulators of Epigenetic Control. murine LDR cells, GFP reporter derepression, 30 h. Potency, µM (highest dose often 53.9 µM), inactives show at the top dose GFP activation, most hits filed as activators. 280,000 tested, 0.2% active. AID 1865, 2009; active means well fitted activation curve with a large enough effect; further: potency means the concentration at half of the fitted maximal effect; % of control where 0% means no effect; nearly all actives have a fitted effect of over 60% in size
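Readout is the number of GFP-expressing murine LDR cells, counted by cytometry following washing. Cells were treated with compound for 30 h at 37 C; the stably integrated CMV-GFP locus is normally silent.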
TRHR ag = qHTS for Small Molecule Agonists and Allosteric Enhancers of Human TRH Receptor: Primary Screen for Agonists | Thyrotropin-releasing hormone receptor (Homo sapiens), P34981 | activation, % at 2 µM | 360,000 tested, 0.18% active | TRHR cells, calcium flux fluo-8, FDSS agonist mode; further: 0% is about no effect
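TRHR-expressing cells loaded with fluo-8 calcium dye; 23 nL library compound pin-transferred, kinetic FDSS fluorescence (Ex 480/Em 530) recorded about 180 s for agonist-induced calcium release, before a 10 nM TRH EC20 addition for potentiator mode.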
D1 antagonist = Antagonist of Human D 1 Dopamine Receptor: qHTS. D(1A) dopamine receptor (Homo sapiens), P21728. HEK293 TREx D1 cells, calcium flux, dopamine EC80; active compounds read low. activity change, negative = inhibition, % at 10 µM. 360,000 tested, 3.2% active. AID 504652, 2011; in the data active means activity change below about -30%; further: on the % scale 0 is the no-effect control and ±100 the full control effect
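Calcium flux readout: force-coupled, inducible Hek293 Trex D1 line, cells induced overnight at 30 C with tetracycline, dye-loaded 30–90 min at RT. Antagonism scored against EC80 dopamine challenge given 180 s after compound.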
D1 agonist = Allosteric Agonists of the Human D1 Dopamine Receptor: qHTS. HEK293 T-REx D1 cells, calcium flux, agonist mode. activation, % at 2 µM. 360,000 tested, 1% active; further: 0% is about no effect
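Tetracycline-induced HEK293 TREx D1 cells, force-coupled to calcium signalling, were dye-loaded with a no-wash calcium kit. Compound was pin-added after a 10 s baseline. Fluorescence was read kinetically at 1 cycle/s for 180 s, with calcium rises flagged as agonism.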
* hit, by the source's call. A selection: hits, their analogues and other compounds. The true share with any hit is near 4.6%. Unless noted, no stated cut-off is given here; in the data, active means activation above about 30%; inactive means the rest.

For COC(=O)C1(CC(C)C)C=C2C(=C(C)C(=O)C2C)CN1 (centres undefined) the results were Epigenetic derep 0.2%.
`Cc1cc(C)nc(Nc2n[nH]c(COc3ccc(Cl)cc3)n2)n1` gave TRHR enhancer -3.0, D1 potentiator -1.8, Epigenetic derep 0.0%, TRHR ag 2.4, D1 antagonist 20.3 and D1 agonist 34.2*.
For CCn1c(=O)c2cc(C(=O)NCCCN3CCN(C)CC3)sc2c2ccccc21 the results were TRHR enhancer 26.4, D1 potentiator -1.3, Epigenetic derep -1.1%, TRHR ag 0.7, D1 antagonist -1.7 and D1 agonist 2.6.
Screening COc1ccc(/C=C2\SC(=O)N(CCCC(=O)Nc3ccc(C(=O)O)cc3)C2=O)cc1OC returned TRHR enhancer 8.2, D1 potentiator -0.4, TRHR ag -1.4, D1 antagonist 3.8 and D1 agonist 0.2.
Screening O=C(O)c1ccc(COc2ccccc2/C=C2\NC(=O)N(Cc3ccc(F)cc3)C2=O)cc1 returned TRHR enhancer -5.5, D1 potentiator 5.7, Epigenetic derep -0.2%, TRHR ag -0.5, D1 antagonist -33.3* and D1 agonist 5.5.
Screening Cc1cc(C)c(NC(=O)CN(C)C(C)C(=O)N2CCc3ccccc32)c(C)c1 (centres undefined) returned TRHR enhancer 32.4*, D1 potentiator -2.4, TRHR ag -0.9, D1 antagonist 6.9 and D1 agonist 0.8.
COc1ccc(NC(=O)COC(=O)CNS(=O)(=O)/C=C/c2ccccc2)cc1OC was read as TRHR enhancer -11.5, D1 potentiator -4.5, TRHR ag 0.0, D1 antagonist -2.6 and D1 agonist 1.3.
Screening CCOC(=O)c1ccc(NC(=O)CCc2c(C)nc3nc[nH]n3c2=O)cc1 returned TRHR enhancer 2.4, D1 potentiator -1.6, Epigenetic derep 0.8%, TRHR ag 0.1, D1 antagonist 1.8 and D1 agonist 2.1.
Screening CC(=O)c1ccc(NC(=O)CSc2nnc3ccc(-c4ccc(Cl)cc4)nn23)cc1 returned TRHR enhancer -4.9, D1 potentiator 3.6, Epigenetic derep 8.5%, TRHR ag -0.2 and D1 agonist -3.8.
`CC1CCN(CCCOc2ccc(Br)cc2Cl)CC1` gave TRHR enhancer -8.7, D1 potentiator -5.0, Epigenetic derep -1.5%, TRHR ag 1.2, D1 antagonist -67.9* and D1 agonist 51.6*.
`Cc1ccccc1OC(=O)c1cc(-c2ccc3c(c2)OCCO3)on1` gave TRHR enhancer -2.9, D1 potentiator -1.6, Epigenetic derep -3.2%, TRHR ag 0.0, D1 antagonist -46.4* and D1 agonist 7.9.
For Nc1cc(C(Cl)=C(Cl)Cl)c(S(N)(=O)=O)cc1S(N)(=O)=O the results were TRHR enhancer -8.5, D1 potentiator -6.7, Epigenetic derep -1.3%, TRHR ag -0.6, D1 antagonist -32.5* and D1 agonist -0.3.
For COc1cc(/C=C2\SC(=S)N(CCC(=O)Nc3ccccc3)C2=O)cc(OC)c1OC the results were TRHR enhancer 1.5, D1 potentiator 0.3, Epigenetic derep -10.9%, TRHR ag 13.7, D1 antagonist 5.9 and D1 agonist 45.5*.
Screening Cc1nn(C)c(C(=O)NC(=S)Nc2ccccc2O)c1Cl returned TRHR enhancer -0.1, D1 potentiator -8.2, TRHR ag -0.1, D1 antagonist -40.7* and D1 agonist 1.9.
`COc1ccc(CSc2ccc(S(=O)(=O)N3CCCCC3)cn2)cc1F` gave TRHR enhancer -3.7, D1 potentiator -2.8, TRHR ag 1.7, D1 antagonist -41.6* and D1 agonist 5.8.
